Compounds without any hit were thinned out: in the full panel of roughly 83,000, 20% have a hit.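 Values shown are percent growth following 48 h exposure of cells in 96-well plates to a single concentration of compound; below 10 was considered active.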 Calls of active or inactive are those of the source.
test system: MDA-MB-468 breast; test: NCI-60 one-dose screen, 48 h (100 = growth as untreated, 0 = no growth, -100 = all killed); details: 10 µM unless noted

| Structure (SMILES) | growth |
| --- | --- |
| O=C(CCCN1CCOCC1)Nc1ccc(Cn2nnc3c2C(=O)c2nnn(Cc4ccc(NC(=O)CCCN5CCOCC5)cc4)c2C3=O)cc1 | -74.7% (active) |
| COc1ccc(C/C(C)=C(\c2ccc(Cl)cc2)c2ccc(OCCN3CCCC3)cc2)cc1 | 70% (inactive) |
| CC(=O)OCCO | 98.6% (inactive) |
| O=C(O)CN1C(=O)CCC1=O | 108% (inactive) |
